Substitutions are numbered along the chain they refer to.
Tests used:
Test in all cases: protein-binding microarray (PBM); PBM: ~300 nM protein, 6 mM HEPES pH 7.8, 80 mM KCl, 0.5 mM EDTA, 0.5 mM EGTA, 6% glycerol, 35 ng/ul poly-dIdC, 1% milk, 1 h, room temperature; Ap Aiptasia and Nv Nematostella (sea anemones) / Co Capsaspora / Aq Amphimedon (sponge) / Dm Drosophila / Hu human; RHD is the Rel homology domain; high values mean tight binding
Details in all cases: dsDNA, one strand shown
GST-Ap-NF-kB RHD = target: T1, GST-Ap-NF-kB RHD (Exaiptasia pallida (Aiptasia), UniProt A0A913YAJ5 2-422)
T1 sequence: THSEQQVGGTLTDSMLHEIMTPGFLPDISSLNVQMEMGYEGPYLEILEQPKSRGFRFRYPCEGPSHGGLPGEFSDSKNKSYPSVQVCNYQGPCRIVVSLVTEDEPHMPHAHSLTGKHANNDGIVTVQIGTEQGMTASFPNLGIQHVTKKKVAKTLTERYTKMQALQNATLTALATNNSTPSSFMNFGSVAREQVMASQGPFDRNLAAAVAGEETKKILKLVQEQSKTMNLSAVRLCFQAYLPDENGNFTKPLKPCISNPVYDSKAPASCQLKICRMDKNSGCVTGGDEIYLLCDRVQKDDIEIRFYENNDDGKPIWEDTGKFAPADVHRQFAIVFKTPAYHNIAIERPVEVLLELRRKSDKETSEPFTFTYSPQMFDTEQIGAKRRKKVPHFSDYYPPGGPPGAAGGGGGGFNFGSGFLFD

[1] = target: T2, GST-Nv-NF-kB (Cys allele) (Nematostella vectensis, UniProt E5G601 2-411)
T2 sequence: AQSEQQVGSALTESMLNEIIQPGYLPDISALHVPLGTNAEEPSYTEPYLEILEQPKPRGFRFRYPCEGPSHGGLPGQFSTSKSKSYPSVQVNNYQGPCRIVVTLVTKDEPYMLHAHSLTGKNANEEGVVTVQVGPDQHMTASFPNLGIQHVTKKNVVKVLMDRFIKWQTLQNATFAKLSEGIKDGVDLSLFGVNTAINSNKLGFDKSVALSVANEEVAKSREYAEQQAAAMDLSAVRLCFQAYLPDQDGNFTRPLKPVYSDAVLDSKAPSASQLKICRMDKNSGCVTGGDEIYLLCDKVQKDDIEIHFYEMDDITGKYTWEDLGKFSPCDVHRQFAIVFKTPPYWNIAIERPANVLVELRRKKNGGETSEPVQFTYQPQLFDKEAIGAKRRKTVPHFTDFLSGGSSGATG

[2] = target: T3, GST-Nv-NF-kB (Ser allele) (Nematostella vectensis, UniProt A7UNT2 2-411)
T3 sequence: T2 sequence with Q21R, C66S, S207N, E215Q, V217A, E225K, A268E, D399E

GST-Co-NF-kB = target: T4, GST-Co-NF-kB (Capsaspora owczarzaki, UniProt F1ARL5 200-546)
T4 sequence: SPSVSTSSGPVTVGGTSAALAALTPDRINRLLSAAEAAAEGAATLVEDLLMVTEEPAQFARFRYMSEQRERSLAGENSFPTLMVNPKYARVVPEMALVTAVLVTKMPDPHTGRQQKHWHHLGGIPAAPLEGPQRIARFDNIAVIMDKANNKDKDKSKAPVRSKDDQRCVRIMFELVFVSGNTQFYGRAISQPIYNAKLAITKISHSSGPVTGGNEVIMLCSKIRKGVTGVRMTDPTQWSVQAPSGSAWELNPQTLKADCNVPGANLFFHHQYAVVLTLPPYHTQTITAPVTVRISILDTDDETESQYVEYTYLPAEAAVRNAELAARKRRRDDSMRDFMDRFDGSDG

GST-Dm-Relish = target: T5, GST-Dm-Relish (Drosophila melanogaster, UniProt Q94527 99-473)
T5 sequence: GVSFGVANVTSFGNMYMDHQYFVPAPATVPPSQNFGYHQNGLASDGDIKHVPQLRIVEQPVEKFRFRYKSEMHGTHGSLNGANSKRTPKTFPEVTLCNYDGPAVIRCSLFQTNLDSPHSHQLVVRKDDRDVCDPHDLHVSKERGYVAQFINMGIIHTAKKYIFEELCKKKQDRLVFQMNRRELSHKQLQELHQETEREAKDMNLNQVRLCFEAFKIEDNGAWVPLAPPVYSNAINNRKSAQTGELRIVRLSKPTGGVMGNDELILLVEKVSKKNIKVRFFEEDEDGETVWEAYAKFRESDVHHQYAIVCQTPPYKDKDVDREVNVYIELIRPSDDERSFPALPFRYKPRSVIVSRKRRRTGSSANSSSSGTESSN

GST-Aq-NF-kB = target: T6, GST-Aq-NF-kB (Amphimedon queenslandica, UniProt A9Y5G7 2-389)
T6 sequence: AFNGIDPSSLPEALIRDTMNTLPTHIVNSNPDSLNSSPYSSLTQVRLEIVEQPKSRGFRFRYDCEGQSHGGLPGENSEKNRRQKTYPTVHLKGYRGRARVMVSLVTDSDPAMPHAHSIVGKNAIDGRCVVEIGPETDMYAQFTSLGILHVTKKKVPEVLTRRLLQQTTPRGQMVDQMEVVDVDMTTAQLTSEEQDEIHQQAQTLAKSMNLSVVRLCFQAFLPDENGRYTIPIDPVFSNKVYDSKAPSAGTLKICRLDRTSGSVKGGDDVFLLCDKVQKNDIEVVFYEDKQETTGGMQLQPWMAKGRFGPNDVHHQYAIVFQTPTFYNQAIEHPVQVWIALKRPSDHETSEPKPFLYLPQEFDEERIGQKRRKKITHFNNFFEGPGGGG

GST-Hu-p50 = GST-Hu-p50 (Homo sapiens, UniProt P19838 7-356)
Sequence of GST-Hu-p50 (P19838 7-356): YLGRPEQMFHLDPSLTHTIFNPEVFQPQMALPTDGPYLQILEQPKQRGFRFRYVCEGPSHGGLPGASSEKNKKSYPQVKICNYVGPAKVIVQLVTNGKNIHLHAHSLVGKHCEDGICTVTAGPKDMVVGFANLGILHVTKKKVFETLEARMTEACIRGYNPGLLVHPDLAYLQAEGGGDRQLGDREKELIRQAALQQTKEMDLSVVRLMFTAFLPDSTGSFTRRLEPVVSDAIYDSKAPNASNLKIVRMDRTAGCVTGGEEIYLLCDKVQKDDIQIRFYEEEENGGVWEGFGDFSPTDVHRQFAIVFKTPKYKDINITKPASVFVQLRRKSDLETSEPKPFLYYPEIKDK

Sequence	binding signal (GST-Ap-NF-kB RHD) [z-score]	binding signal [1] [z-score]	binding signal [2] [z-score]	binding signal (GST-Co-NF-kB) [z-score]	binding signal (GST-Dm-Relish) [z-score]	binding signal (GST-Aq-NF-kB) [z-score]	binding signal (GST-Hu-p50) [z-score]
CCGATTAACATCACCTTTTCCCCTGATGTTAATCGGGTCTTGATTCGCTTGACGCTGCTG	6.24	6.89	8.88	8.71	2.77	4.69	5.94
CCGATTAACATCACAAAAACCCCTGATGTTAATCGGGTCTTGATTCGCTTGACGCTGCTG	7.23	7.23	6.81	2.92	8.1	6.48	6.99
CCGATTAACATCACGGGAACACCTGATGTTAATCGGGTCTTGATTCGCTTGACGCTGCTG	1.81	1.11	1.02	1.95	4.06	2.73	1.28
CCGATTAACATCAAAATTTACCCTGATGTTAATCGGGTCTTGATTCGCTTGACGCTGCTG	3.17	5.04	6.15	4.27	4.47	5.23	4.09
CCGATTAACATCAGGGAAAGCACTGATGTTAATCGGGTCTTGATTCGCTTGACGCTGCTG	3.61	4.73	3.86	2.69	6.76	6.5	3.98
CCGATTAACATCAAACAATCCCCTGATGTTAATCGGGTCTTGATTCGCTTGACGCTGCTG	7.46	7.94	9.07	3.49	5.32	6.2	6.29

Reference: PMC5700166
